SUMO HTRF inh: inhibitors of human SUMOylation (UBC9); 290,000 compounds, 0.36% hits; AID 2006; P63279; inhibition, % at 35 µM; HTRF SUMOylation assay, SAE1/SAE2 + UBC9, in vitro; in the data active = inhibition above about 50%, passing the limit was not always enough
NSD2 inh: NSD2 (human) methyltransferase inhibition; AID 743445; NSD2 peptide methylation, AlphaScreen, 120 min; 310,000 compounds, 0.54% hits; inhibition, % at 12.5 µM; in the data active = inhibition above about 50%
Casp6 inh: blocks human caspase-6 cleavage activity; P55212; purified caspase-6, Z-VEID-R110 cleavage fluorescence; inhibition, % at 12.5 µM; 350,000 compounds, 0.53% hits; AID 686996;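 active = mean inhibition across replicates at least about 35%, with every replicate also reaching that limit, limit read from the data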;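 note: 0% = median of neutral control wells and 100% = no fluorescence left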
Target sequence (P55212 24-179 limits assumed): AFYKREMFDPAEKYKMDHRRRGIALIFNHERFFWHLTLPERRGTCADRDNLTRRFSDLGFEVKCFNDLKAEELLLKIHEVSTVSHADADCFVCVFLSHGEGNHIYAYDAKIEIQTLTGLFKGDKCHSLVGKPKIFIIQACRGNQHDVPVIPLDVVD
Target sequence (P55212 194-293 limits assumed): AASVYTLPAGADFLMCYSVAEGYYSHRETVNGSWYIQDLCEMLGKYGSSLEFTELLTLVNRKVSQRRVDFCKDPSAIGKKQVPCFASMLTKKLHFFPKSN
SIRT5 inh: blocks human SIRT5 desuccinylation of peptide. Purified SirT5, succinyl-peptide AMC, trypsin-coupled fluorescence. 330,000 compounds, 1.1% hits. AID 652115. inhibition, % at 15 µM; in the data active = inhibition above about 15%
Target sequence (Q9NXA8 whole entry, looked up): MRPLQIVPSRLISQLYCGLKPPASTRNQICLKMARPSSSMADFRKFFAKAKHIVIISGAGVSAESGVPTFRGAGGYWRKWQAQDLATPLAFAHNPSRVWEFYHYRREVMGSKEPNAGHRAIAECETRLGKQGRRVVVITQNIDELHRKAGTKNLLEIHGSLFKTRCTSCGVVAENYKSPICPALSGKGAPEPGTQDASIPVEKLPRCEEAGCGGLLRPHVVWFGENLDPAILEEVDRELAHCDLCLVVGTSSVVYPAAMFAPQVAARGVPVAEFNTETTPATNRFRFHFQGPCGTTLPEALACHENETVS
* hit, by the source's call; . = no result shown. Most compounds without a hit are left out; they make up all but 1.6% or so of the library.

SMILES	SUMO HTRF inh	NSD2 inh	Casp6 inh	SIRT5 inh
COc1ccc(CN2C(=O)NC(=O)/C(=C/c3ccoc3)C2=O)cc1	35	14	67*	21*
COC1CCC(OC2CC(C3(C)CCC4(CC(O)C(C)C(C(C)/C=C(\C)C(=O)C(C)CC(C)C(=O)O)O4)O3)OC3(OC(C4OC(O)(CO)C(C)CC4C)CC3C)C2C)OC1C (configuration not stated)	.	.	11	24*
COC(=O)[C@H]1[C@H](CO)[C@H]2Cn3c(ccc(-c4cccnc4)c3=O)[C@@H]1N2S(=O)(=O)c1ccccc1F	.	.	0	-13
O=C(Cc1ccccn1)N1CCCCN2[C@@H](CO)[C@@H](c3ccc(-c4ccccc4F)cc3)[C@@H]2C1	.	.	-5	-5
CSCCC(c1nnnn1-c1ccc2c(c1)OCCO2)N1CCC(n2c(=O)[nH]c3ccccc32)CC1 (configuration not stated)	.	.	13	19*
CCN(CC)C(=O)c1ccc2c(c1)C1C=CCC1C(C(=O)O)N2 (configuration not stated)	29	.	40*	6
O=C(Cc1cccnc1)N1CCCCN2[C@H](CO)[C@H](c3ccc(/C=C/c4ccccc4)cc3)[C@@H]2C1	.	.	1	2
COc1ccc2c(c1)NP(=S)(Oc1ccccc1)N2 (configuration not stated)	53*	0	6	-1
CCCCn1c(NC(=O)c2ccc(Br)o2)c(C(=O)OCC)c2nc3ccccc3nc21	100*	.	-1	-3
Cn1cccc1/C=C1/C(=O)NC(=S)N(Cc2ccc(F)cc2)C1=O	16	8	35*	2
CCN(CC)C(=O)c1ccc2c(c1)C1C(Cl)C(Sc3ccccc3[N+](=O)[O-])CC1C(C(=O)O)N2 (configuration not stated)	49	22	.	.
COCCNC(=O)c1c(N)n(Cc2ccco2)c2nc3ccccc3nc12	38	-7	.	.
CN1C(=O)NC(=O)/C(=C/c2ccc([N+](=O)[O-])s2)C1=O	46	37	20	6
O=C(NC[C@H]1CC[C@@H]2NC[C@@H]2O1)C1CCCC1	.	.	2	6
COc1cccc(N2C(=O)NC(=O)/C(=C/c3ccc4c5c(cccc35)CC4)C2=O)c1	16	26	23	37*
CCC(c1nnnn1-c1ccc2c(c1)OCCO2)N1CCC(n2c(=O)[nH]c3ccccc32)CC1 (configuration not stated)	.	.	.	-6
O=C1NC(=O)N(CCC2=CCCCC2)C(=O)/C1=C/c1cccs1	23	44	37*	-1
O=C(NCC1=C(c2ccc3ccccc3c2)C[C@@H]2CC[C@H]1N2Cc1ccco1)c1ccncc1	.	.	-2	25*
O=C(O)[C@@H]1[C@@H](CO)[C@@H]2Cn3c(ccc(-c4ccncc4)c3=O)[C@H]1N2C(=O)C1CCC1	.	.	0	-45
C=C1C(=O)OC2CCN3CC=C(COC(=O)C(C)(O)C4(CO4)C1C)C23 (configuration not stated)	.	.	36*	3
CCCCN1C(=O)/C(=C/C=C/c2ccco2)C(=O)NC1=S	12	108*	78*	38*
Cn1c(NN=O)nc2ccccc21	-3	-5	36*	-5
CCCC#Cc1ccc([C@H]2[C@H]3CN(C(=O)Cc4ccccn4)CCCCN3[C@H]2CO)cc1	.	.	2	-2
O=C1C=C(N2CC2)c2ccccc2C1=O	.	.	97*	0
O=C(Cc1cccnc1)N1CCCCN2[C@H](CO)[C@@H](c3ccc(C#CC4(O)CCCC4)cc3)[C@H]2C1	.	.	-2	0
SMILES	SUMO HTRF inh	NSD2 inh	Casp6 inh	SIRT5 inh
O=C(O)c1ccccc1-c1ccc(C=C2C(=O)N(c3ccccc3)C(=S)N(c3ccccc3)C2=O)o1	19	11	37*	9
O=C(Cc1ccccn1)N1CCCCN2[C@@H](CO)[C@H](c3ccc(-c4ccccc4F)cc3)[C@@H]2C1	.	.	-5	-3
Cn1ncnc2c(=O)n(C)c(=O)nc1-2	102*	5	.	.
CCOc1ccccc1N1C(=O)NC(=O)/C(=C/c2ccc3c4c(cccc24)CC3)C1=O	22	11	.	.
COc1ccc(-n2c(/C=C3\C(=O)Nc4ccccc43)nc3ccccc3c2=O)cc1	-2	0	3	112*
O=C(O)Cn1cc(/C=C2\C(=O)NC(=O)N(Cc3ccco3)C2=O)c2ccccc21	35	40	74*	13
CC=Cc1ccc2n(c1=O)C[C@H]1[C@H](CO)[C@@H](C(=O)N(C)C)[C@@H]2N1C (mixture of isomers)	.	.	57*	-2
O=C1NC(=O)N(c2ccccc2)C(=O)/C1=C\c1ccc([N+](=O)[O-])s1	55*	22	30	11
CCCNC(=O)[C@H]1[C@H](CO)[C@H]2Cn3c(cccc3=O)[C@H]2N1CC	.	.	7	-6
CCCNC(=O)N1[C@@H]2Cn3c(ccc(-c4cccc(C(=O)N(C)C)c4)c3=O)[C@H]1[C@@H](C(=O)O)[C@@H]2CO	.	.	1	-31
COC(=O)[C@@H]1[C@@H](CO)[C@@H]2Cn3c(ccc(C4=CCCCC4)c3=O)[C@H]1N2CC1CCCCC1	.	.	1	-5
N#Cc1cccc(-c2ccc([C@H]3[C@@H](CO)N4CCCCN(C(=O)Cc5ccncc5)C[C@@H]34)cc2)c1	.	.	-2	1
O=C(C1CC1)N1C[C@@H]2N[C@H](C1)[C@@H]2c1ccc(-c2ccncc2)cc1	.	.	-1	-2
CCCCn1c(N)c(C(=O)NCCN2CCOCC2)c2nc3ccccc3nc21	44	-18	.	.
COC(=O)[C@H]1[C@H](CO)[C@H]2Cn3c(ccc(-c4cccc(F)c4)c3=O)[C@@H]1N2C(=O)CC1CC1	.	.	-3	-22
O=C1c2ccccc2-c2cc3ccccc3cc21	.	-1	3	0
O=C(O)C[C@H]1CC[C@@H]2NC[C@H](O)COC[C@H]2O1	.	.	3	1
CCCCC(=O)N/N=C/c1c(O)n(Cc2ccco2)c(=O)[nH]c1=O	-13	-1	.	.
CN(c1ccc(O)cc1)c1ccc([N+](=O)[O-])c2nonc12	.	53*	8	.
CN1CCN(Cc2nc3ccccc3n2C)CC1	16	-4	.	.
CCOC(=O)[C@]12Cc3cc4ccccc4cc3[C@H]1N(Cc1ccccc1)C(=O)c1ccccc12	.	.	-1	27*
O=C(N/N=C/c1c(O)n(Cc2ccco2)c(=O)[nH]c1=O)c1ccccc1O	.	-6	32	15*
Cc1cc(C=C2C(=O)NC(=S)NC2=O)c(C)n1-c1ccc2c(c1)OCO2	79*	19	.	.
O=C1NC(=O)N(Cc2ccc(F)cc2)C(=O)/C1=C\C=C\c1ccco1	26	49	23	-1
N/C(=N\N=C/c1ccc(-c2ccc(O)c(C(=O)O)c2)o1)N[N+](=O)[O-]	23	121*	.	.
CC(C)c1ccc(-n2c(O)c(/C=N/NC(=O)c3ccccc3O)c(=O)[nH]c2=S)cc1	66*	.	22	1
Cc1cccc(N2C(=O)NC(=O)/C(=C\c3cc(C)n(-c4sc5c(c4C#N)CCCC5)c3C)C2=O)c1C	17	60*	.	.
COCCCn1c(N)c(C(=O)NCc2ccco2)c2nc3ccccc3nc21	98	0	98*	.
CCOC(=O)[C@]12Cc3cc4ccccc4cc3[C@H]1N(Cc1ccccc1)C(=O)c1cc(OC)ccc12	.	.	-2	-8
